Reference: PMC4336329 (PLoS ONE, 2015)
Hit rate of the full screen: of about 310,000 compounds, about 14,000 (4.5%) showed an effect of 50% or more. The effect is printed as a negative number. Only a selection was taken, and strong results are over-represented in it overall.

Target: human ether-à-go-go-related gene (hERG) potassium channel (human, UniProt Q12809)
Assay: primary screen, population patch clamp on CHO cells stably expressing hERG; higher = less effect of the substance
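Further: peak tail current of the secondary pulse compared with the same well before compound.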

Sequence of human ether-à-go-go-related gene (hERG) potassium channel (Q12809 whole entry, looked up): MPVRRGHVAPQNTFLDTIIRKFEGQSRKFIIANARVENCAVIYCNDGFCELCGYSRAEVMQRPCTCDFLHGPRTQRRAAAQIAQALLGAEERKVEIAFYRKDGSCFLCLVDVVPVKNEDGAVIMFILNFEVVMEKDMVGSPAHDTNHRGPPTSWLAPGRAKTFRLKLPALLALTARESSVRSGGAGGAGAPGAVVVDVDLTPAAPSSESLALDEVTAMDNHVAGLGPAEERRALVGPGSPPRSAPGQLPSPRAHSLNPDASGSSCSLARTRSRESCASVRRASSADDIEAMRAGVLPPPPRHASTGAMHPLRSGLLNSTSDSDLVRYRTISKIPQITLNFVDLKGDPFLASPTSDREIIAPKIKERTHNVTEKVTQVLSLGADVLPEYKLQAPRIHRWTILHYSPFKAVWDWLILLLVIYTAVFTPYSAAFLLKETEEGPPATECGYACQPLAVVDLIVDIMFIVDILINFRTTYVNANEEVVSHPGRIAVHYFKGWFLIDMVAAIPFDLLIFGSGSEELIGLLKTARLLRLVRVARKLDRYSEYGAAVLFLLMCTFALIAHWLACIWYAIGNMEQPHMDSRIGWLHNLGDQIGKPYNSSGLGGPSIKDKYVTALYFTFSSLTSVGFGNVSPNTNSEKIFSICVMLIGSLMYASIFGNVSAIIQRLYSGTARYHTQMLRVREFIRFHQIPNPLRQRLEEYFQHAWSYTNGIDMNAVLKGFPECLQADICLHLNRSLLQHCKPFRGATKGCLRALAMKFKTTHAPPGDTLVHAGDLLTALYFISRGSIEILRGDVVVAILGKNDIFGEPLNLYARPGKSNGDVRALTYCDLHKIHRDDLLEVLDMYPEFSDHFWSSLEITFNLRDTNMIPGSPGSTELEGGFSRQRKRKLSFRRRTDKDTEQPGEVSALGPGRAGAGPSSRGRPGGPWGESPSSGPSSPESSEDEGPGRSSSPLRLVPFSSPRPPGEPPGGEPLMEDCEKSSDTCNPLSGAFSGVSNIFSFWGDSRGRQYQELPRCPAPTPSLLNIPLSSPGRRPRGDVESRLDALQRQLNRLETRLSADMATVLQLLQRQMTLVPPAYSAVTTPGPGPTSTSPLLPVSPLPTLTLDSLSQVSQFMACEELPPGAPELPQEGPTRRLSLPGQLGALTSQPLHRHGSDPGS

Compared with `CC1Cc2ccccc2N1C(=O)CSc1nn2c(=O)c(C(C)(C)C)nnc2s1` (stereo not drawn), `CCN(CC)C(=O)CSc1nnc2sc3ccccc3n12` is higher in “hERG current change (%, negative = inhibition) at 10uM” value: 0.00368% for the first, 14.8% for the second.

Going from `CC(=O)Nc1ccc(S(=O)(=O)Nc2cc(-c3ccccc3)nn2C)cc1` to `Cc1ccccc1C(=O)N1N=C(c2cccc(NS(C)(=O)=O)c2)CC1c1cccs1` (stereo not drawn), the “hERG current change (%, negative = inhibition) at 10uM” value falls from 18.5% to -6.36%.

Going from `CC(Oc1ccc(Br)cc1)C(=O)NNC(=O)CCN1CCN(c2ccccc2)CC1` (stereo not drawn) to `O=C(CCN1CCN(c2ccccc2)CC1)c1ccc(Br)cc1`, the “hERG current change (%, negative = inhibition) at 10uM” value rises from -61.9% to -55.1%.

First: COc1ccccc1N1CCN(CC(C)N(C(=O)C2CCCCC2)c2ccccn2)CC1 (stereo not drawn)
Second: COc1ccccc1N1CCN(CCN(C(=O)C2CCCCC2)c2ccccn2)CC1.O=C(O)/C=C\C(=O)O
The “hERG current change (%, negative = inhibition) at 10uM” value of the first is lower: -67.9% for the first, -27.4% for the second.

Going from `COc1ccccc1N1CCN(CC(=O)c2ccc(F)cc2)CC1.Cl` to `COc1ccccc1N1CCN(CCCC(=O)c2ccc(F)cc2)CC1`, the “hERG current change (%, negative = inhibition) at 10uM” value falls from 15.7% to -71.7%.

First: O=C(CCN1CCN(C(=O)c2ccccc2)CC1)c1ccc(Br)cc1
Second: COc1ccc(C(=O)CCN2CCN(c3ccccc3OC)CC2)cc1.Cl
The “hERG current change (%, negative = inhibition) at 10uM” value of the first is higher: -29.5% for the first, -50.3% for the second.

Compared with `COc1ccc(OCCCC(=O)NNC(=O)CCN2CCN(c3ccccc3)CC2)cc1`, `O=C(CCN1CCN(c2ccccc2)CC1)NNC(=O)Cc1ccccc1Cl` is lower in “hERG current change (%, negative = inhibition) at 10uM” value: 7.89% for the first, 5.76% for the second.

Compared with `COc1ccccc1N1CCN(C(=O)CCC(=O)N2CCN(c3ccc(F)cc3)CC2)CC1`, `COc1ccc(C(=O)N2CCN(c3ccccc3OC)CC2)cc1` is higher in “hERG current change (%, negative = inhibition) at 10uM” value: -17% for the first, 21% for the second.

Going from `Cl.O=C(CCN1CCOCC1)c1ccc(Br)cc1` to `Cc1oc(S(=O)(=O)N2CCOCC2)cc1C(=O)Nc1ccc(F)cc1`, the “hERG current change (%, negative = inhibition) at 10uM” value falls from 25.2% to -6.29%.

Compared with `COc1ccccc1N1CCN(C(=O)C(CC(C)C)NC(=O)C2CCCCC2)CC1` (stereo not drawn), `COc1ccc(OC)c(NC(=O)CCN2CCN(c3ccccc3OC)CC2)c1` is higher in “hERG current change (%, negative = inhibition) at 10uM” value: -16.6% for the first, 2.82% for the second.

First: Oc1ccc(Cl)cc1C1=NNC(c2cccs2)C1 (stereo not drawn)
Second: Cc1cccc(-c2nnc(NC(=O)c3cccs3)s2)c1
The “hERG current change (%, negative = inhibition) at 10uM” value of the first is higher: 9.76% for the first, -21.7% for the second.

Going from `COc1ccc(C(=O)Nc2cc(C)on2)cc1OC` to `COc1ccc(N(CC(=O)Nc2cccc([N+](=O)[O-])c2C)S(C)(=O)=O)cc1OC`, the “hERG current change (%, negative = inhibition) at 10uM” value falls from 10% to -7.79%.

First: O=C(NCCn1cc(SCc2ccc(F)cc2)c2ccccc21)c1c(F)cccc1F
Second: CN(CC(=O)Nc1ccc(F)cc1)C(=O)c1cc(-c2ccco2)nc2ccccc12
The “hERG current change (%, negative = inhibition) at 10uM” value of the first is higher: 9.31% for the first, -32.5% for the second.

First: COc1cccc(C(=O)OCCN2C(=O)c3ccccc3C2=O)c1OC
Second: CCOC(=O)C1=C(CC)Nc2ccccc2N=C1NC(=O)Nc1ccccc1OC
The “hERG current change (%, negative = inhibition) at 10uM” value of the first is lower: 4.5% for the first, 13.8% for the second.

Compared with `CC1CC(C)CN(CCCNC(=O)Cn2ncc3c([nH]c4ccccc43)c2=O)C1` (stereo not drawn), `CCCCNc1nc2c(c(=O)[nH]c(=O)n2C)n1CCOc1ccccc1` is higher in “hERG current change (%, negative = inhibition) at 10uM” value: -18% for the first, 3.6% for the second.

Compared with `CC(C)NS(=O)(=O)c1ccc(CCC(=O)Nc2ccc3c(c2)OCO3)cc1`, `O=C(CSc1nc2ncccc2[nH]1)Nc1ccc2c(c1)OCO2` is higher in “hERG current change (%, negative = inhibition) at 10uM” value: 1.66% for the first, 9.63% for the second.

First: COc1ccc2c(c1)C(C)=CC(C)(C)N2C(=O)Nc1ccccc1
Second: Cc1cc(C)n2nc(SCC(=O)Nc3ccccc3)nc2n1
The “hERG current change (%, negative = inhibition) at 10uM” value of the first is lower: -14.9% for the first, -4.16% for the second.

Compared with `O=C(OCC(=O)N1CCN(c2ccccc2)CC1)c1cc(Br)ccc1Cl`, `CCOC(=O)C1CCN(C(=O)COc2ccc(Br)cc2Br)CC1` is lower in “hERG current change (%, negative = inhibition) at 10uM” value: -25.3% for the first, -51.8% for the second.

First: COC(=O)c1ccc(N2C(=O)C3CC=CC(C)C3C2=O)cc1 (stereo not drawn)
Second: COc1cccc(N2C(=O)C3C(C2=O)C3(c2ccccc2)c2ccccc2)c1 (stereo not drawn)
The “hERG current change (%, negative = inhibition) at 10uM” value of the first is higher: 19.3% for the first, -3.19% for the second.

Compared with `OC1CCCN(Cc2nc(Cc3ccccc3Cl)no2)C1` (stereo not drawn), `OCCC1CN(Cc2cnn(-c3ccccc3Cl)c2)CCN1Cc1ccsc1` (stereo not drawn) is lower in “hERG current change (%, negative = inhibition) at 10uM” value: 9.94% for the first, -11.7% for the second.

Going from `O=C(CN(Cc1ccco1)C(=O)c1ccc(F)cc1F)Nc1ccccc1C(F)(F)F` to `O=C(CCCc1ccccc1)Nc1ccc(Br)cc1F`, the “hERG current change (%, negative = inhibition) at 10uM” value rises from -21.5% to 14.4%.

Going from `CCOC(=O)C1CCN(C(=O)COc2ccc(Cl)cc2Cl)CC1` to `CCOC(=O)C1CCN(C(=O)COc2ccc(Cl)cc2C)CC1`, the “hERG current change (%, negative = inhibition) at 10uM” value falls from -40.7% to -46.1%.

Going from `CCOC(=O)C1CCN(C(=O)COc2cc(C)c(Br)c(C)c2)CC1` to `CCOC(=O)C1CCN(C(=O)COc2cc(C)c(Br)cc2C)CC1`, the “hERG current change (%, negative = inhibition) at 10uM” value falls from -43.2% to -54.7%.

Going from `CCOC(=O)C1CCN(C(=O)COc2ccc(Br)cc2C)CC1` to `CCOC(=O)N1CCN(Cc2ccccn2)CC1.O=C(O)C(=O)O`, the “hERG current change (%, negative = inhibition) at 10uM” value rises from -19.3% to 0.59%.

Compared with `CCOC(=O)C1(Cc2ccc(Cl)cc2)CCN(Cc2nccn2CC)CC1`, `CCOC(=O)C1(Cc2ccccc2)CCN(Cc2nccn2CC)CC1` is higher in “hERG current change (%, negative = inhibition) at 10uM” value: -67.6% for the first, -20% for the second.

Compared with `CCOC(=O)C1(Cc2cccc(OC)c2)CCCN(Cc2nccn2CC)C1` (stereo not drawn), `CCOC(=O)C1(CCc2ccccc2)CCN(Cc2nccn2CC)CC1` is lower in “hERG current change (%, negative = inhibition) at 10uM” value: -30.8% for the first, -66.2% for the second.

Going from `CCOC(=O)C1(CCOc2ccccc2)CCN(Cc2nccn2CC)CC1` to `CCOC(=O)C1(CCCc2ccccc2)CCN(Cc2nccn2CC)CC1`, the “hERG current change (%, negative = inhibition) at 10uM” value falls from -58.2% to -74%.

Compared with `CCOC(=O)C1(CCc2ccccc2)CCN(Cc2ccccn2)CC1`, `CCOC(=O)C1(Cc2ccccc2)CCCN(Cc2ccccn2)C1` (stereo not drawn) is higher in “hERG current change (%, negative = inhibition) at 10uM” value: -74.3% for the first, -20.7% for the second.

First: CCOC(=O)Cn1cnc2c(cnn2-c2ccc(Cl)cc2)c1=O
Second: Cc1ccc(CN2CCN(Cc3cnn(-c4ccc(Cl)cc4)c3)CC2CCO)o1 (stereo not drawn)
The “hERG current change (%, negative = inhibition) at 10uM” value of the first is higher: -4.32% for the first, -69.8% for the second.

Compared with `Cc1cc(OCC(=O)c2ccc(C(F)(F)F)cc2)n2cnnc2n1`, `Cc1cccc(NC(=O)CSc2nc3nc(C)cc(C)n3n2)c1` is lower in “hERG current change (%, negative = inhibition) at 10uM” value: 5.8% for the first, -32.6% for the second.

First: S=C(NCc1ccco1)Nc1cccc(Cl)c1
Second: Cc1cc(=O)oc2cc(NC(=O)c3ccccc3C(=O)O)ccc12
The “hERG current change (%, negative = inhibition) at 10uM” value of the first is lower: -6.16% for the first, 15.7% for the second.

First: CCN(CC)S(=O)(=O)c1cccc(NC(=O)COC(=O)c2n[nH]c(=O)c3ccccc23)c1
Second: CNC1=C(N(C(C)=O)c2ccc(Br)cc2)C(=O)c2ccccc2C1=O
The “hERG current change (%, negative = inhibition) at 10uM” value of the first is lower: -2.07% for the first, 11.5% for the second.

Going from `COC(=O)c1ccccc1NC=C1C(=O)OC2(CCCCC2)OC1=O` to `CCn1ccnc1[C@@H]1C[C@H]2CN(c3ccccc3OC)C(=O)[C@]23CCCN13`, the “hERG current change (%, negative = inhibition) at 10uM” value rises from -1.07% to 19.8%.

First: COc1ccc(S(=O)(=O)n2ccc(-c3ccc(OCCN(C)c4ccccn4)cc3)n2)cc1
Second: COc1ccc(S(=O)(=O)NCc2cccs2)cc1
The “hERG current change (%, negative = inhibition) at 10uM” value of the first is higher: 11.4% for the first, 2.67% for the second.

First: Cc1cc(C)cc(NC(=O)CSc2nc3nc(C)cc(C)n3n2)c1
Second: CCCn1c(C)cc(C(=O)CSc2nc3nc(C)cc(C)n3n2)c1C
The “hERG current change (%, negative = inhibition) at 10uM” value of the first is lower: -50.2% for the first, 6.97% for the second.

Going from `Cc1cc(C)n2nc(SCC(=O)c3cc(C)n(-c4cc(C)on4)c3C)nc2n1` to `Cc1cc(C)n2nc(SCC(=O)c3cc(C)n(CC4CCCO4)c3C)nc2n1` (stereo not drawn), the “hERG current change (%, negative = inhibition) at 10uM” value rises from -67.5% to 1.05%.

Compared with `CCC(C)(C)NC(=O)CN(C(=O)CCC(=O)Nc1ccccn1)c1ccc(F)c(Cl)c1`, `CCOC(=O)CC(NC(=O)Cc1cccs1)c1ccccc1Cl` (stereo not drawn) is higher in “hERG current change (%, negative = inhibition) at 10uM” value: -1.31% for the first, 5.29% for the second.

Compared with `CN(CC(=O)Nc1ccccc1Br)C(=O)CNC(=O)c1ccc(Oc2ccccc2)cc1`, `O=C(CCSc1ccccn1)c1ccccc1` is higher in “hERG current change (%, negative = inhibition) at 10uM” value: -17.8% for the first, 8.82% for the second.

First: CN1C[C@@H]2C[C@@H](c3cccn3-c3ccccn3)N3CCC[C@@]23C1=O
Second: O=C1N(C2CCCC2)C[C@@H]2C[C@@H](c3cccn3-c3ccccn3)N3CCC[C@@]123
The “hERG current change (%, negative = inhibition) at 10uM” value of the first is higher: -43.6% for the first, -62.6% for the second.

First: CN1C[C@@H]2C[C@@H](c3cccn3-c3nccs3)N3CCC[C@@]23C1=O
Second: O=C1N(C2CCCC2)C[C@@H]2C[C@@H](c3cccn3-c3nccs3)N3CCC[C@@]123
The “hERG current change (%, negative = inhibition) at 10uM” value of the first is higher: -19.2% for the first, -66.6% for the second.

Going from `Cc1ccc(CN2CCN(Cc3c(C)nn(C(C)C)c3C)CC2CCO)o1` (stereo not drawn) to `Cc1ccc(CN2CCN(Cc3c(C)nn(-c4ccc(F)cc4)c3C)CC2CCO)o1` (stereo not drawn), the “hERG current change (%, negative = inhibition) at 10uM” value falls from -7.24% to -34.6%.

First: CCn1cc(CN2CCN(Cc3ccsc3)C(CCO)C2)cn1 (stereo not drawn)
Second: OCCC1CN(Cc2cnn(-c3ccc(F)cc3)c2)CCN1Cc1ccsc1 (stereo not drawn)
The “hERG current change (%, negative = inhibition) at 10uM” value of the first is higher: -3.26% for the first, -65.7% for the second.

First: Cc1cc(C)c(CN2CCN(Cc3ccc(C)o3)C(CCO)C2)c(-n2cccn2)c1 (stereo not drawn)
Second: Cc1ccc(CN2CCN(Cc3ccncc3)CC2CCO)o1 (stereo not drawn)
The “hERG current change (%, negative = inhibition) at 10uM” value of the first is lower: -76.4% for the first, -8.3% for the second.

Going from `Cc1ccc(CN2CCN(Cc3cn[nH]c3-c3ccccc3)CC2CCO)o1` (stereo not drawn) to `Cc1ccc(CN2CCN(Cc3cnn(-c4ccc(F)cc4)c3)CC2CCO)o1` (stereo not drawn), the “hERG current change (%, negative = inhibition) at 10uM” value falls from -12.7% to -56.1%.

Going from `Cc1ccc(CN2CCN(Cc3cnc(C)s3)CC2CCO)o1` (stereo not drawn) to `Cc1ccc(CN2CCN(Cc3ccc(O)cc3)CC2CCO)o1` (stereo not drawn), the “hERG current change (%, negative = inhibition) at 10uM” value falls from -1.95% to -7.85%.
